Test results published in the supplement of paper PMC10849652.
The full data set covers some 7,900 targets. This sample favours those with a hit. About 0.6% of all pairs of compound and target were hits. A number with no mark means an inactive call.

Key:
Experiment in all cases: log2 fold change, soluble protein after heating vs DMSO (PISA); higher = thermal stabilisation; K562 cells, 10 uM, 30 min; active = over 0.2 and 3.5 SD of the protein, either way, in both replicates (recomputed)
[1] = compound: CC1=C(C=C(C=C1)NC(=O)C2=CC(=CC=C2)C(C)(C)C#N)NC3=CC4=C(C=C3)N=CN(C4=O)C
Outline: (§1)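 K562 cells at 2×10^6 cells/mL were exposed to 10 μM compound for 30 min, then aliquots were heated for 3 min across 48°C-58°C, pooled, and extracted in PBS containing 0.5% NP-40 at 4°C. The supernatant after 21,000xg for 90 min was taken as soluble protein and measured by TMTpro 16plex LC-MS/MS with channel sums equalised. Thermal stability is reported relative to control samples, with values from duplicates. Fold changes are given on a log2 scale.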

[2] = compound: CC1=C(C=C(C=C1)NC(=O)C2=CC(=CC=C2)N(C)C)NC(=O)C3=CC=C(C=C3)O
Outline: as §1

[3] = compound: CC1=CC=C(C=C1)SC2=C3C=C(SC3=CN=C2)C(=O)N
Outline: as §1

[4] = compound: CC1=NC(=CC=C1)C2=C(N=C(N2)C(C)(C)C)C3=CC4=NC=CN=C4C=C3
Outline: as §1

Nexturastat A = compound: CCCCN(Cc1ccc(C(=O)NO)cc1)C(=O)Nc1ccccc1 [Nexturastat A]
Outline: as §1

vemurafenib = compound: CCCS(=O)(=O)Nc1ccc(F)c(C(=O)c2c[nH]c3ncc(-c4ccc(Cl)cc4)cc23)c1F [vemurafenib]
Outline: as §1

[5] = compound: CCCS(=O)(=O)Nc1ccc(F)c(C(=O)c2c[nH]c3ncc(Cl)cc23)c1F
Outline: as §1

[6] = compound: CCCc1cc(C)[nH]c(=O)c1CNC(=O)c1cc(-c2ccnc(N3CCN(C)CC3)c2)cc2c1cnn2C(C)C
Outline: as §1

givinostat = compound: CCN(CC)Cc1ccc2cc(COC(=O)Nc3ccc(C(=O)NO)cc3)ccc2c1 [givinostat]
Outline: as §1

barasertib = compound: CCN(CCCOc1ccc2c(Nc3cc(CC(=O)Nc4cccc(F)c4)[nH]n3)ncnc2c1)CCOP(=O)(O)O [barasertib]
Outline: as §1

[7] = compound: CC[C@@H]1C(=O)N(C)c2cnc(Nc3ccc(C(=O)NC4CCN(C)CC4)cc3OC)nc2N1C1CCCC1
Outline: as §1

volasertib = compound: CC[C@@H]1C(=O)N(C)c2cnc(Nc3ccc(C(=O)N[C@H]4CC[C@H](N5CCN(CC6CC6)CC5)CC4)cc3OC)nc2N1C(C)C [volasertib]
Outline: as §1

[8] = compound: CC[C@H](C)N1C=C(C2=C(C=C(C=C21)C3=CN=C(C=C3)N4CCNCC4)C(=O)NCC5=C(C=C(NC5=O)C)C)C
Outline: as §1

epoxomicin = compound: CC[C@H](C)[C@@H](C(=O)N[C@@H]([C@@H](C)O)C(=O)N[C@@H](CC(C)C)C(=O)[C@]1(CO1)C)NC(=O)[C@H]([C@@H](C)CC)N(C)C(=O)C [epoxomicin]
Outline: as §1

[9] = compound: CCn1c(C(=O)N(C2CC2)C2CC2)cc2c3c(ncn3C)c(Nc3cc(C)n(C)n3)nc21
Outline: as §1

[10] = compound: CCn1cc(-c2ccnc3[nH]c(-c4cccc(CN(C)C)c4)cc23)c(-c2ccc(NC(=O)N(C)C)cc2)n1
Outline: as §1

[11] = compound: CN(C)CC(=O)Nc1ccc2[nH]c(=O)c3ccccc3c2c1
Outline: as §1

rosiglitazone = compound: CN(CCOC1=CC=C(C=C1)C[C@H]2C(=O)NC(=O)S2)C3=CC=CC=N3 (racemic) [rosiglitazone]
Outline: as §1

[12] = compound: CN1C2=C(C3=C1C(=O)N(N=C3)CC4=CC(=CC=C4)N)SC(=C2)S(=O)C
Outline: as §1

[13] = compound: CN1CCC(CNc2ccc3ncc(-c4cccc(OC(F)(F)F)c4)n3n2)CC1
Outline: as §1

UniProt P0CG38, sequence (P0CG38 whole entry, looked up): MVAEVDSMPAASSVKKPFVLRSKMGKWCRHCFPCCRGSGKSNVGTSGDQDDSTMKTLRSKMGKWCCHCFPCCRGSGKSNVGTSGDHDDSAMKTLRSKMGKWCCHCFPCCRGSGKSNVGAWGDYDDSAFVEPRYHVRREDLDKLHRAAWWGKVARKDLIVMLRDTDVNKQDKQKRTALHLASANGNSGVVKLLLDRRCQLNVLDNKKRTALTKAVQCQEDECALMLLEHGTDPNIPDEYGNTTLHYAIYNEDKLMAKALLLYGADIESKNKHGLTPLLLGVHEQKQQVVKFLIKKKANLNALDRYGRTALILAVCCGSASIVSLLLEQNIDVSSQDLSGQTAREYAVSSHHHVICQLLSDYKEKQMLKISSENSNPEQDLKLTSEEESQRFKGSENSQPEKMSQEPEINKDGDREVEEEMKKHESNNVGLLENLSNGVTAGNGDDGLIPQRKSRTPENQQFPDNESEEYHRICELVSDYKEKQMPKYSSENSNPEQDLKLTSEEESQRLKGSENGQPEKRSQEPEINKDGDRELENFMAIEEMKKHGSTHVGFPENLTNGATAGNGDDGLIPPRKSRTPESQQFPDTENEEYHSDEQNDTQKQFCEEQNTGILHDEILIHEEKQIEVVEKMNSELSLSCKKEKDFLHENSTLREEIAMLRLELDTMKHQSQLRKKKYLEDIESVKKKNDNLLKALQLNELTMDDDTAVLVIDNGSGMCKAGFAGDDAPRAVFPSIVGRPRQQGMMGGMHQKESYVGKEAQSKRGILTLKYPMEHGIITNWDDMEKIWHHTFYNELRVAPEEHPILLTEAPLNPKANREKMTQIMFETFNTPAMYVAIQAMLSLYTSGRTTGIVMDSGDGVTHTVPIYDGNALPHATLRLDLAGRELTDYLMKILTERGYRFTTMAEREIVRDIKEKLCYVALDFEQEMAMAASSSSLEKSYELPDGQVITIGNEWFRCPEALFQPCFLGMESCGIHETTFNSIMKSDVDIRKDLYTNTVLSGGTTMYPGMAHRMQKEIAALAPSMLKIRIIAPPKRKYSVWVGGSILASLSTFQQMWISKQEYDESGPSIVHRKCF
UniProt P42338, sequence (P42338 whole entry, looked up): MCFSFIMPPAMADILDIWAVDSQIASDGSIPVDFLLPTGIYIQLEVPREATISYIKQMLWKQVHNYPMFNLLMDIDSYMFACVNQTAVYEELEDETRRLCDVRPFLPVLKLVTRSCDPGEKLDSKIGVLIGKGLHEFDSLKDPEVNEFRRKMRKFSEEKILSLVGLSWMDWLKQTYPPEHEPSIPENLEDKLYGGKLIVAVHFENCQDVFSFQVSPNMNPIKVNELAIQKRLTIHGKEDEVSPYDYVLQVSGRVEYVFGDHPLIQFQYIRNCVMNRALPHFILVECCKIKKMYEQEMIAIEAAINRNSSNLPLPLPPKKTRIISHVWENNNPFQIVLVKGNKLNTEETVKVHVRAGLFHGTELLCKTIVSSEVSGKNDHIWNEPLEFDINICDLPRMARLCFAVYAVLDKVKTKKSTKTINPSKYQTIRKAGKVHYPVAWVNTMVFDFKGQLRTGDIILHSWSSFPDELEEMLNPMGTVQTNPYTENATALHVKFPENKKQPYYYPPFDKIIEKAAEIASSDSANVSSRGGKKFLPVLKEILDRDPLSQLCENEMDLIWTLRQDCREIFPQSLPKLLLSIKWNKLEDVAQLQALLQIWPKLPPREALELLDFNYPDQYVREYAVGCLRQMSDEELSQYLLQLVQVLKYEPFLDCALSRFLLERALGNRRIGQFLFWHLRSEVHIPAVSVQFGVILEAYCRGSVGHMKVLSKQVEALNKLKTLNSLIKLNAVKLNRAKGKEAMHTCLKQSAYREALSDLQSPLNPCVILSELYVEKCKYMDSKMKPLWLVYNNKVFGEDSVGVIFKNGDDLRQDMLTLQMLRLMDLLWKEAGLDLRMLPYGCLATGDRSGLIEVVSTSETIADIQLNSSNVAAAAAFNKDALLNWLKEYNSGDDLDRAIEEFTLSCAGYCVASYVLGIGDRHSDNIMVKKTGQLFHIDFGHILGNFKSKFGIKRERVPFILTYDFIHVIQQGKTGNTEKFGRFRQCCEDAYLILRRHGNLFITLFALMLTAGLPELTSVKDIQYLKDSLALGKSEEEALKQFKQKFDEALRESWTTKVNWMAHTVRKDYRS
UniProt Q86W56, sequence (Q86W56 whole entry, looked up): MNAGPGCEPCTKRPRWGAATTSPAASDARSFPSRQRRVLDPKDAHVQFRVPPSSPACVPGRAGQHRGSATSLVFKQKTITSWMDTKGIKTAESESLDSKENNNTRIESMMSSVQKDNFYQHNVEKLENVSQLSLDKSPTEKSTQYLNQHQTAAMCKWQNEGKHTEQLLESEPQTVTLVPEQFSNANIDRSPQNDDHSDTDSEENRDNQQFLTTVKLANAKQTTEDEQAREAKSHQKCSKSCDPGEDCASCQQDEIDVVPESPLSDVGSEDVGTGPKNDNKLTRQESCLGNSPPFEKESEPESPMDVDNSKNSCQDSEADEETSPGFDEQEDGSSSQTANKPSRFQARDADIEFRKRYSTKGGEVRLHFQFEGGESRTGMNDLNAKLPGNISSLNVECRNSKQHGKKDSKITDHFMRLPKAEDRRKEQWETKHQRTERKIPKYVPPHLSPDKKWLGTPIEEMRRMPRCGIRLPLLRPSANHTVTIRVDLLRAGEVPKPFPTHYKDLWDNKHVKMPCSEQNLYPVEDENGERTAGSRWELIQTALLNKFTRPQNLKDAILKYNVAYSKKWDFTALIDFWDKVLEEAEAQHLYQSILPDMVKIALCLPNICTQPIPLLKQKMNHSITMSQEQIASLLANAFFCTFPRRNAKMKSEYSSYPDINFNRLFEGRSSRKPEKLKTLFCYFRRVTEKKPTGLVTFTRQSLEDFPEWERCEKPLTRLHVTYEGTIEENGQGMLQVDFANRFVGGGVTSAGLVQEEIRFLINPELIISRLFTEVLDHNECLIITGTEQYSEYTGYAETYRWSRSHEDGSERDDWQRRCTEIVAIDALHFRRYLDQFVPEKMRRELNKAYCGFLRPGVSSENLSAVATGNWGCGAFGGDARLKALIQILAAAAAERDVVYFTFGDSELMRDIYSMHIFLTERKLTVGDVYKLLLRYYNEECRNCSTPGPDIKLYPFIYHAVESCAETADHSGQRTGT
UniProt Q10713, sequence (Q10713 whole entry, looked up): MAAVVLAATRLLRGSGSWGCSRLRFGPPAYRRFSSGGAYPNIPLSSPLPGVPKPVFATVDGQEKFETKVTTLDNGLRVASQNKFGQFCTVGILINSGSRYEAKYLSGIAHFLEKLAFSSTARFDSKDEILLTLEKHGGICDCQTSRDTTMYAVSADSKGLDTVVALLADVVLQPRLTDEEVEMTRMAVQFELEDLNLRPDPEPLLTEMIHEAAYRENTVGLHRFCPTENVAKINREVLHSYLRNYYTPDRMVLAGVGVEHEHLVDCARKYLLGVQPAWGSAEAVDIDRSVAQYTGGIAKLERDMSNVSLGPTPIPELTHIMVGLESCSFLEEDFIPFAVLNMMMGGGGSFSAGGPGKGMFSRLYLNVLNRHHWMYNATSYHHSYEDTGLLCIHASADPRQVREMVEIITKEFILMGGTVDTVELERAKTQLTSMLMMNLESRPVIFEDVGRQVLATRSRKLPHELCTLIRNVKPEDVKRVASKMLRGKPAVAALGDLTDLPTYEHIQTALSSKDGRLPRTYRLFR
UniProt Q8NEB9, sequence (Q8NEB9 whole entry, looked up): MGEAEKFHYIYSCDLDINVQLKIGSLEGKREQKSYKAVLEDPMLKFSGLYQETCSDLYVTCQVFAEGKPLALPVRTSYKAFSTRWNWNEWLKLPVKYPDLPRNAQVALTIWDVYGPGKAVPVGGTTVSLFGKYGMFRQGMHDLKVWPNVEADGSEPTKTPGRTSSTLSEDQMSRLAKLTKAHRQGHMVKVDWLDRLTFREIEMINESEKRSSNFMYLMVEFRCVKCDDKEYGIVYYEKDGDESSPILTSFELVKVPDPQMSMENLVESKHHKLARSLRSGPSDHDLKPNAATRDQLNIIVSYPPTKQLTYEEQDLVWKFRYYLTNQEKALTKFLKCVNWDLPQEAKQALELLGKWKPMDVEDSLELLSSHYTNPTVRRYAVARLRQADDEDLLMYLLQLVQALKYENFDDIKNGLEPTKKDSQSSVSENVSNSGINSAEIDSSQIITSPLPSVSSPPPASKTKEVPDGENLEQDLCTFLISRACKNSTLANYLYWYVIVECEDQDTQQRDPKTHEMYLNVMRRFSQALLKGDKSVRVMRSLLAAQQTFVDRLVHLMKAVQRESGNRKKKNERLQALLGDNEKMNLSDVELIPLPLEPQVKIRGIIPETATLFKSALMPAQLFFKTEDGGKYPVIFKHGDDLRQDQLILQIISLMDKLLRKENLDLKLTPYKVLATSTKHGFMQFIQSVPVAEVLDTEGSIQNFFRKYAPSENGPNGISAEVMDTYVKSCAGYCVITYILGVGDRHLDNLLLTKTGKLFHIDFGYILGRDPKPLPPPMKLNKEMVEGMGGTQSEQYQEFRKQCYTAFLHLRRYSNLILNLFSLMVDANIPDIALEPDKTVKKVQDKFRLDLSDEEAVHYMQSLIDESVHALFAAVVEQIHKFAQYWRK
UniProt P17980, sequence (P17980 whole entry, looked up): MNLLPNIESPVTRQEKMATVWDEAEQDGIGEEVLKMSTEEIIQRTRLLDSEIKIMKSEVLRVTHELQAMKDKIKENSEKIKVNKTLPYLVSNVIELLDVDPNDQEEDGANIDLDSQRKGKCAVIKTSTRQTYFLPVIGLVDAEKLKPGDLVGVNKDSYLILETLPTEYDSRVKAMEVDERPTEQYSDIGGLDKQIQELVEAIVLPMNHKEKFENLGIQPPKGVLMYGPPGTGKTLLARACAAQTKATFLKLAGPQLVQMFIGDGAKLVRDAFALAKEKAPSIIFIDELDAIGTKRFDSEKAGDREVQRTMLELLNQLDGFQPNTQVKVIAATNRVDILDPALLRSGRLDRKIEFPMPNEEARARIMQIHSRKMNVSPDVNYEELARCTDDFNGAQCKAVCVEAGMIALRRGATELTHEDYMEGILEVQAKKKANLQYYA

Target	log2 fold change [1]	log2 fold change [2]	log2 fold change [3]	log2 fold change [4]	log2 fold change (Nexturastat A)	log2 fold change (vemurafenib)	log2 fold change [5]	log2 fold change [6]	log2 fold change (givinostat)	log2 fold change (barasertib)	log2 fold change [7]	log2 fold change (volasertib)	log2 fold change [8]	log2 fold change (epoxomicin)	log2 fold change [9]	log2 fold change [10]	log2 fold change [11]	log2 fold change (rosiglitazone)	log2 fold change [12]	log2 fold change [13]
PYGL (UniProt P06737)	-0.105	0.011	0.011	0.006	-0.018	-0.009	0.003	-0.015	0.012	-0.01	-0.091	-0.262 (active)	0.008	-0.02	-0.081	0.016	-0.001	0.018	-0.006	0.029
PIK3C3 (UniProt Q8NEB9)	0.003	0.015	-0.046	-0.085	0.54 (active)	-0.001	0.02	-0.051	0.088	-0.015	0.16	0.153	0.023	-0.071	0.044	-0.117	-0.03	-0.022	0.025	0.015
PNPLA2 (UniProt Q96AD5)	0.009	-0.017	-0.003	0.008	-0.021	-0.017	0.053	0.026	0.036	-0.092	0.11	0.126	0.015	-0.041	0.013	0.156	-0.044	-0.155	-0.025	-0.068
PARG (UniProt Q86W56)	0.126	-0.064	-0.008	0.025	0.018	0.087	-0.006	-0.003	0.107	0.07	0.036	-0.025	0.059	0.004	-0.126	-0.016	0.09	0.059	0.005	-0.126
PPT2 isoform 3 (UniProt Q9UMR5)	-0.064	-0.002	0.025	0.078	0	-0.001	0.052	0.002	0.041	-0.017	-0.57 (active)	-0.87 (active)	-0.006	-0.021	0.005	0.206	-0.068	0.048	-0.051	-0.682 (active)
PMM2 (UniProt O15305)	-0.102	0.021	-0.014	-0.009	-0.124	-0.04	-0.009	-0.055	0.015	0.003	-0.03	-0.021	0.026	-0.021	-0.003	-0.002	-0.049	0.037	-0.076	-0.049
PJA2 (UniProt O43164)	-0.059	0.019	-0.008	-0.019	0.188	-0.024	-0.062	-0.024	0.017	-0.004	-0.007	0.001	0.014	0.202	0.055	0.066	-0.051	0.004	-0.001	-0.156
PRKAR2B (UniProt P31323)	0.04	0.017	0.038	0.022	0.046	0.033	0.052	-0.014	0	0.047	-0.037	0.053	0.056	0.025	-0.023	-0.023	-0.008	0.051	0.005	-0.495 (active)
PMPCA (UniProt Q10713)	0.046	-0.049	0.014	0.006	-0.102	0.025	0.037	-0.006	-0.019	-0.027	0.018	0.158	0.021	0.029	0.016	-0.095	0.013	0.024	-0.124	0.138
PI4K2A (UniProt Q9BTU6)	-0.037	-0.02	0.004	0.023	-0.005	0.023	0.015	-0.036	-0.008	-0.011	-0.075	-0.081	0.009	0.027	0.037	-0.023	-0.014	0.055	0.009	-0.146
POLR2K (UniProt P53803)	-0.036	0.065	0.056	0.024	-0.162	-0.001	-0.024	0.075	-0.137	0.023	-0.259	-0.002	-0.05	-0.032	0.144	-0.049	0.05	-0.059	-0.02	0.05
POTEI (UniProt P0CG38)	0.056	-0.035	-0.012	0.052	-0.071	0.08	0.014	-0.072	-0.018	0	-0.009	-0.009	-0.043	-0.039	-0.026	0.009	-0.006	-0.028	-0.06	0.035
PSMA3 (UniProt P25788)	0.01	0.027	-0.025	0.013	-0.039	-0.001	-0.019	-0.011	-0.011	-0.034	0.067	0.134	-0.025	-0.169	0.043	0.002	-0.003	-0.039	-0.027	0.046
PRKCG (UniProt P05129)	0.085	-0.117	-0.058	0.021	-0.08	-0.041	0.034	0.019	-0.316	-0.094	-0.253	-0.062	0.058	0.086	-0.078	-0.117	0.058	0.044	0.093	-0.176
PIK3CB (UniProt P42338)	-0.034	-0.009	0.024	0.054	0.013	0.022	-0.001	-0.041	0.052	0.077	0.017	-0.224 (active)	0.082	0.033	-0.01	-0.071	0.008	0.078	0.003	0.175
PSMC3 (UniProt P17980)	0.013	0.02	-0.024	-0.051	0.034	-0.063	-0.055	0.002	-0.034	-0.059	0.032	0.179	-0.021	-0.319 (active)	-0.028	0.079	-0.031	-0.038	0.021	0.018
